Experimental data as given in PubChem BioAssay AID652010 (The Scripps Research Institute Molecular Screening Center, 2013).
The whole screen tested about 370,000 compounds, of which about 4,100 (1.1%) were called active.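 The calls were made as follows: active = inhibition above the mean over all tested compounds plus 3 SD (cut at about 3.6% in these data); inactive = the rest.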 Many of the other results were omitted from the sample, so actives are more common in it than they were.

Assay: relief of DAX-1 repression of SF-1 activity – cell-based, luminescence, SF-1 (NR5A1), full-length DAX-1, primary screen (AID 652010);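 also: 0% = DAX-1 cells with DMSO and 100% = cells lacking DAX-1 with DMSO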
Details: HEK293T StAR-luciferase reporter, SF-1/DAX-1 repression relief; at 6.8 µM; stronger effect = higher value

Structure (SMILES)	inhibition
Cc1c(Oc2cc(NN3CCCCC3)c([N+](=O)[O-])cc2[N+](=O)[O-])cccc1[N+](=O)[O-]	0.11% (inactive)
Cc1nc2nc(C)c(CCC(=O)N3CCC4(CC3)OCCO4)c(C)n2n1	0.57% (inactive)
C[C@]12CCC3C(CC[C@H]4[C@H](O)[C@H](O)CC[C@]34C)C1CCC2=O (stereo not given in full)	-0.89% (inactive)
Cc1cc(C)c2c(c1)NP(=S)(c1ccccc1)N2 (stereo not given)	4.45% (active)
CCOc1cccc(=NC2CCCCC2)c2c(C)[nH]c(C)c12	-0.76% (inactive)
c1cncc(CNC2=NCCC2)c1	0.16% (inactive)
COP(=O)(Sc1ccccc1)C(Cc1ccccc1)NC(=O)OCc1ccccc1 (stereo not given)	-2.01% (inactive)
COc1ccc2c(c1)NP(=S)(c1ccccc1)N2 (stereo not given)	6.3% (active)
CC(=O)N1CN2CN(C(C)=O)CC(C(=O)c3ccc(Br)cc3)(C2)C1	0.07% (inactive)
Cc1ccccc1CCC[C@@H](CC1CCCCC1)CN(C)C(=O)Oc1ccccc1	-0.86% (inactive)
